Holding throughout (assay): growth (OD600 after 10 h); higher = more growth (less inhibition)
The test system of test [1] is E. coli TESEC Alr+ wild-type control. As to conditions: compound 0.1 mM; raw OD600 reference: median of DMSO wells 0.241, cell-free background 0.041. The method, then: (§1)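 TESEC Mtb Alr E. coli, or the Alr+ wild-type control, in 384-well plates with Prestwick library compounds at 0.1 mM and 1% DMSO, across arabinose induction levels of 1E3 to 1E7 nM. Growth is read as OD600 after 10 h at 37 °C in triplicate biological replicates.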

Test [2] has as its system E. coli TESEC Mtb Alr. As to conditions: compound 0.1 mM. On the procedure:
as §1

In a further test the test system is E. coli TESEC Mtb Asd. As to conditions: compound 0.1 mM. On the procedure:
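TESEC E. coli strains in which the native enzyme is deleted and replaced by arabinose-inducible Mtb Asd, DapB, CysH or TrpD, each grown in its selective medium. Strains were screened against the Prestwick library at 0.1 mM and 1% DMSO in 384-well format at low and high arabinose induction. Growth is read as OD600 after 10 h in triplicate.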

The subject of test [3] is E. coli TESEC Alr+ wild-type control. As to conditions: compound 0.1 mM; raw OD600 reference: median of DMSO wells 0.49, cell-free background 0.052. The method, then:
(§2)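 TESEC Mtb Alr E. coli (ΔaraC ΔtolC ΔentC Δalr ΔdadX, arabinose-inducible Mtb Alr) or the Alr+ wild-type control strain, grown in defined M9-fructose medium without D-alanine in 96-well plates with Prestwick library compounds at 0.1 mM and 1% DMSO. Low Alr induction is 0.1 µM arabinose and high induction is 10 mM arabinose.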

For test [4], the system named is E. coli TESEC Mtb Alr. As to conditions: compound 0.1 mM. On the procedure: as §2
This is another data set of the same source.

[5] abbreviates: arabinose 1000 nM, raw OD600 reference: median of DMSO wells 0.294, cell-free background 0.041.
The mark [6] stands for this setting: arabinose 10000 nM, raw OD600 reference: median of DMSO wells 0.264, cell-free background 0.041.
Setting [7] is: arabinose 100000 nM, raw OD600 reference: median of DMSO wells 0.201, cell-free background 0.041.
[8] abbreviates: arabinose 1000000 nM, raw OD600 reference: median of DMSO wells 0.193, cell-free background 0.041.
[9] abbreviates: arabinose 10000000 nM, raw OD600 reference: median of DMSO wells 0.146, cell-free background 0.041.
[10] abbreviates: arabinose induction (level): High, raw OD600 reference: median of DMSO wells 0.331, cell-free background 0.041.
[11] abbreviates: arabinose induction (level): Low, raw OD600 reference: median of DMSO wells 0.417, cell-free background 0.041.
[12] abbreviates: arabinose 100 nM, raw OD600 reference: median of DMSO wells 0.413, cell-free background 0.052.
Setting [13] is: arabinose 10000000 nM, raw OD600 reference: median of DMSO wells […], cell-free background 0.052.

Molecules are shown by their SMILES. Counter-ions that a name gives are not always drawn. ± gives the standard deviation of the averaged measurements.

We go through 7 compounds from the supplement of paper PMC9262897, “Low-cost anti-mycobacterial drug discovery using engineered E. coli” (Nature Communications, 2022).

`CN1CC2c3ccccc3Oc3ccc(Cl)cc3C2C1` (configuration not stated) [Asenapine maleate]: the growth in test [1] worked out at 0.184 ± 0.004; with E. coli TESEC Mtb Alr [2] (setting [5]) it was 0.159 ± 0.012; with E. coli TESEC Mtb Alr [2] (setting [6]) it was 0.225 ± 0.0073; in the test on E. coli TESEC Mtb Alr [2] (setting [7]), 0.18 ± 0.004; in the test on E. coli TESEC Mtb Alr [2] (setting [8]), 0.123 ± 0.0024; with E. coli TESEC Mtb Alr [2] (setting [9]) it was 0.164 ± 0.0081. Besides, the growth with E. coli TESEC Mtb Asd (setting [10]) is 0.229 ± 0.031; in the test on E. coli TESEC Mtb Asd (setting [11]) it was 0.295 ± 0.017; in test [3], 0.44 ± 0.01; in the test with E. coli TESEC Mtb Alr [4] (setting [12]), 0.417 ± 0.0072; with E. coli TESEC Mtb Alr [4] (setting [13]) it was 0.266 ± 0.0045.

For `CN(C)CCOC(C)(c1ccccc1)c1ccccn1` (configuration not stated) [Doxylamine succinate], the growth in test [1] amounted to 0.236 ± 0.0058; with E. coli TESEC Mtb Alr [2] (setting [5]) it was 0.288 ± 0.016; in the test on E. coli TESEC Mtb Alr [2] (setting [6]), 0.249 ± 0.0028; in the test on E. coli TESEC Mtb Alr [2] (setting [7]), 0.19 ± 0.025; with E. coli TESEC Mtb Alr [2] (setting [8]), 0.164 ± 0.0088; in the test with E. coli TESEC Mtb Alr [2] (setting [9]), 0.141 ± 0.0072. Further, the growth in the test on E. coli TESEC Mtb Asd (setting [10]) was 0.301 ± 0.028; in the test on E. coli TESEC Mtb Asd (setting [11]), 0.374 ± 0.071; in test [3], 0.51 ± 0.06; with E. coli TESEC Mtb Alr [4] (setting [12]), 0.41 ± 0.0066; in the test on E. coli TESEC Mtb Alr [4] (setting [13]) it was 0.353 ± 0.0099.

Regarding `O=C1Nc2ccc(Cl)cc2[C@@](C#CC2CC2)(C(F)(F)F)O1` [Efavirenz], the growth in test [1] is 0.0395 ± 0.00017; with E. coli TESEC Mtb Alr [2] (setting [5]), 0.0401 ± 0.00093; in the test with E. coli TESEC Mtb Alr [2] (setting [6]), 0.0421 ± 0.0013; in the test on E. coli TESEC Mtb Alr [2] (setting [7]), 0.0412 ± 0.0003; in the test with E. coli TESEC Mtb Alr [2] (setting [8]), 0.03963 ± 0.00025; in the test on E. coli TESEC Mtb Alr [2] (setting [9]) it was 0.0413 ± 0.0013. Besides, the growth in the test on E. coli TESEC Mtb Asd (setting [10]) is 0.0541 ± 0.0055; in the test on E. coli TESEC Mtb Asd (setting [11]), 0.0488 ± 0.0019; in test [3] it was 0.047 ± 0.00044; in the test with E. coli TESEC Mtb Alr [4] (setting [12]), 0.259 ± 0.075; with E. coli TESEC Mtb Alr [4] (setting [13]) it was 0.049 ± 0.00044.

In the case of `CCC(=O)OCC(=O)[C@@]1(OC(=O)CC)[C@H](C)C[C@H]2[C@H]3[C@H]([C@@H](O)C[C@@]21C)[C@@]1(C)C=CC(=O)C=C1C[C@H]3Cl` [Alclometasone dipropionate], the growth in test [1] is 0.21 ± 0.0058; with E. coli TESEC Mtb Alr [2] (setting [5]) it was 0.318 ± 0.028; with E. coli TESEC Mtb Alr [2] (setting [6]), 0.277 ± 0.017; in the test with E. coli TESEC Mtb Alr [2] (setting [7]) it was 0.226 ± 0.07; in the test with E. coli TESEC Mtb Alr [2] (setting [8]), 0.127 ± 0.022; in the test on E. coli TESEC Mtb Alr [2] (setting [9]), 0.217 ± 0.065. Also, the growth stood at 0.209 ± 0.013 with E. coli TESEC Mtb Asd (setting [10]); 0.459 ± 0.032 in the test on E. coli TESEC Mtb Asd (setting [11]); 0.492 ± 0.04 in test [3]; 0.401 ± 0.0078 with E. coli TESEC Mtb Alr [4] (setting [12]); 0.241 ± 0.04 in the test on E. coli TESEC Mtb Alr [4] (setting [13]).

As to `CC(C)C(=O)c1c(C(C)C)nn2ccccc12` [Ibudilast], the growth was 0.163 ± 0.0085 in test [1]; 0.221 ± 0.0062 with E. coli TESEC Mtb Alr [2] (setting [5]); 0.245 ± 0.0022 in the test on E. coli TESEC Mtb Alr [2] (setting [6]); 0.148 ± 0.0046 in the test on E. coli TESEC Mtb Alr [2] (setting [7]); 0.134 ± 0.0043 with E. coli TESEC Mtb Alr [2] (setting [8]); 0.127 ± 0.0043 in the test on E. coli TESEC Mtb Alr [2] (setting [9]). The growth in the test on E. coli TESEC Mtb Asd (setting [10]) was found to be 0.183 ± 0.011; in the test with E. coli TESEC Mtb Asd (setting [11]), 0.372 ± 0.032; in test [3] it was 0.49 ± 0.013; in the test with E. coli TESEC Mtb Alr [4] (setting [12]), 0.401 ± 0.0083; in the test with E. coli TESEC Mtb Alr [4] (setting [13]), 0.229 ± 0.0069.

Regarding `Cc1cc(C(C)(C)C)c(O)c(C)c1CC1=NCCN1` [Oxymetazoline hydrochloride], the growth was 0.236 ± 0.0092 in test [1]; 0.302 ± 0.0066 in the test with E. coli TESEC Mtb Alr [2] (setting [5]); 0.263 ± 0.014 in the test with E. coli TESEC Mtb Alr [2] (setting [6]); 0.196 ± 0.011 in the test on E. coli TESEC Mtb Alr [2] (setting [7]); 0.17 ± 0.011 in the test with E. coli TESEC Mtb Alr [2] (setting [8]); 0.165 ± 0.011 with E. coli TESEC Mtb Alr [2] (setting [9]). In addition, the growth in the test on E. coli TESEC Mtb Asd (setting [10]) was 0.372 ± 0.07; in the test with E. coli TESEC Mtb Asd (setting [11]), 0.416 ± 0.035; in test [3] it was 0.514 ± 0.062; in the test on E. coli TESEC Mtb Alr [4] (setting [12]), 0.414 ± 0.013; in the test with E. coli TESEC Mtb Alr [4] (setting [13]), 0.328 ± 0.011.

Regarding `COC(=O)C1=C(C)NC(C)=C(C(=O)OC)C1c1ccccc1[N+](=O)[O-]` [Nifedipine], the growth came out at 0.0488 ± 0.00049 in test [1]; 0.144 ± 0.0021 with E. coli TESEC Mtb Alr [2] (setting [5]); 0.2006 ± 0.0018 with E. coli TESEC Mtb Alr [2] (setting [6]); 0.136 ± 0.0053 in the test with E. coli TESEC Mtb Alr [2] (setting [7]); 0.0952 ± 0.0041 with E. coli TESEC Mtb Alr [2] (setting [8]); 0.149 ± 0.0044 with E. coli TESEC Mtb Alr [2] (setting [9]). The growth worked out at 0.0844 ± 0.0011 in the test on E. coli TESEC Mtb Asd (setting [10]); 0.0795 ± 0.0099 in the test on E. coli TESEC Mtb Asd (setting [11]); 0.447 ± 0.017 in test [3]; 0.39 ± 0.0088 with E. coli TESEC Mtb Alr [4] (setting [12]); 0.21 ± 0.039 in the test on E. coli TESEC Mtb Alr [4] (setting [13]).
